Experimental data reported in the supplement of paper PMC12282887.
± gives the standard deviation of the averaged measurements.

Legend:
Experiment in all cases: promoter activity interaction Z-score (Lux/OD deviation from empty-vector control); higher = stronger promoter induction by the compound
[1] = tested on: E. coli BW25113 acrABp lux reporter
Method in brief: (§1)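 At 37°C, E. coli BW25113 reporter cultures in 40 µl LB Lennox in 384-well plates were read for OD600 and luminescence every 30 min for 12 h. Windows were 0–8 h for wild type and 1–9 h for deletion strains, and wells under 10% of the median growth value were removed. The score is the Z-transformed residual of growth-normalised luminescence against a control fit.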

[2] = tested on: E. coli BW25113 marRABp lux reporter
Method in brief: as §1

[3] = tested on: E. coli BW25113 micFp lux reporter
Method in brief: as §1

[4] = tested on: E. coli BW25113 ompFp lux reporter
Method in brief: as §1

[5] = tested on: E. coli BW25113 robp lux reporter
Method in brief: as §1

[6] = tested on: E. coli BW25113 soxSp lux reporter
Method in brief: as §1

[7] = tested on: E. coli BW25113 tolCp lux reporter
Method in brief: as §1

[8] = 20 µg/ml, genetic background: wild type
[9] = 20 µg/ml, genetic background: ΔmarA
[10] = 20 µg/ml, genetic background: Δrob
[11] = 20 µg/ml, genetic background: ΔsoxS
[12] = 39.9 µg/ml, genetic background: wild type
[13] = 39.9 µg/ml, genetic background: ΔmarA
[14] = 39.9 µg/ml, genetic background: Δrob
[15] = 39.9 µg/ml, genetic background: ΔsoxS
[16] = 79.8 µg/ml, genetic background: wild type
[17] = 79.8 µg/ml, genetic background: ΔmarA
[18] = 79.8 µg/ml, genetic background: Δrob
[19] = 79.8 µg/ml, genetic background: ΔsoxS
[20] = 159.6 µg/ml, genetic background: wild type
[21] = 159.6 µg/ml, genetic background: ΔmarA
[22] = 159.6 µg/ml, genetic background: Δrob
[23] = 159.6 µg/ml, genetic background: ΔsoxS

NC[C@H](O)c1ccc(O)c(O)c1 [Noradrenalin]
promoter activity interaction Z-score [1, 8]: 0.191 ± 0.043 | promoter activity interaction Z-score [1, 9]: 0.362 ± 0.59 | promoter activity interaction Z-score [1, 10]: 0.47 ± 0.3 | promoter activity interaction Z-score [1, 11]: 0.122 ± 0.4 | promoter activity interaction Z-score [1, 12]: 0.0636 ± 0.28 | promoter activity interaction Z-score [1, 13]: 0.359 ± 0.28 | promoter activity interaction Z-score [1, 14]: 0.344 ± 0.66 | promoter activity interaction Z-score [1, 15]: 0.23 ± 0.37 | promoter activity interaction Z-score [1, 16]: 0.335 ± 0.023 | promoter activity interaction Z-score [1, 17]: -0.978 ± 0.27 | promoter activity interaction Z-score [1, 18]: 0.541 ± 0.3 | promoter activity interaction Z-score [1, 19]: 0.0112 ± 0.031 | promoter activity interaction Z-score [1, 20]: 0.208 ± 0.26 | promoter activity interaction Z-score [1, 21]: 0.422 ± 0.39 | promoter activity interaction Z-score [1, 22]: 0.664 ± 0.6 | promoter activity interaction Z-score [1, 23]: 0.626 ± 0.16 | promoter activity interaction Z-score [2, 8]: 0.189 ± 0.16 | promoter activity interaction Z-score [2, 9]: 0.444 ± 0.053 | promoter activity interaction Z-score [2, 10]: 0.108 ± 0.12 | promoter activity interaction Z-score [2, 11]: 0.239 ± 0.13 | promoter activity interaction Z-score [2, 12]: 0.0664 ± 0.085 | promoter activity interaction Z-score [2, 13]: 0.371 ± 0.24 | promoter activity interaction Z-score [2, 14]: 0.256 ± 0.08 | promoter activity interaction Z-score [2, 15]: 0.078 ± 0.037 | promoter activity interaction Z-score [2, 16]: 0.253 ± 0.15 | promoter activity interaction Z-score [2, 17]: -0.0312 ± 0.044 | promoter activity interaction Z-score [2, 18]: -0.0145 ± 0.019 | promoter activity interaction Z-score [2, 19]: 0.36 ± 0.27 | promoter activity interaction Z-score [2, 20]: 0.17 ± 0.12 | promoter activity interaction Z-score [2, 21]: -0.0497 ± 0.011 | promoter activity interaction Z-score [2, 22]: 0.0596 ± 0.2 | promoter activity interaction Z-score [2, 23]: 0.217 ± 0.22 | promoter activity interaction Z-score [3, 8]: -0.0178 ± 0.045 | promoter activity interaction Z-score [3, 9]: 0.0504 ± 0.056 | promoter activity interaction Z-score [3, 10]: -0.0409 ± 0.027 | promoter activity interaction Z-score [3, 11]: 0.0398 ± 0.17 | promoter activity interaction Z-score [3, 12]: -0.101 ± 0.2 | promoter activity interaction Z-score [3, 13]: -0.00878 ± 0.065 | promoter activity interaction Z-score [3, 14]: -0.0156 ± 0.16 | promoter activity interaction Z-score [3, 15]: -0.114 ± 0.0037 | promoter activity interaction Z-score [3, 16]: 0.00145 ± 0.18 | promoter activity interaction Z-score [3, 17]: -0.0653 ± 0.027 | promoter activity interaction Z-score [3, 18]: -0.14 ± 0.2 | promoter activity interaction Z-score [3, 19]: 0.0484 ± 0.0015 | promoter activity interaction Z-score [3, 20]: -0.129 ± 0.14 | promoter activity interaction Z-score [3, 21]: -0.17 ± 0.03 | promoter activity interaction Z-score [3, 22]: -0.105 ± 0.047 | promoter activity interaction Z-score [3, 23]: -0.0781 ± 0.094 | promoter activity interaction Z-score [4, 8]: 0.507 ± 0.061 | promoter activity interaction Z-score [4, 9]: 0.708 ± 0.42 | promoter activity interaction Z-score [4, 10]: 0.59 ± 0.074 | promoter activity interaction Z-score [4, 11]: 0.138 ± 0.1 | promoter activity interaction Z-score [4, 12]: 0.854 ± 0.025 | promoter activity interaction Z-score [4, 13]: 0.48 ± 0.12 | promoter activity interaction Z-score [4, 14]: 0.602 ± 0.42 | promoter activity interaction Z-score [4, 15]: 0.403 ± 0.22 | promoter activity interaction Z-score [4, 16]: 0.895 ± 0.33 | promoter activity interaction Z-score [4, 17]: 0.0373 ± 0.12 | promoter activity interaction Z-score [4, 18]: 0.307 ± 0.14 | promoter activity interaction Z-score [4, 19]: 0.13 ± 0.09 | promoter activity interaction Z-score [4, 20]: 1.01 ± 0.25 | promoter activity interaction Z-score [4, 21]: 0.851 ± 0.14 | promoter activity interaction Z-score [4, 22]: 0.476 ± 1.1 | promoter activity interaction Z-score [4, 23]: 1.13 ± 0.2 | promoter activity interaction Z-score [5, 8]: 0.547 ± 0.64 | promoter activity interaction Z-score [5, 9]: 0.384 ± 0.1 | promoter activity interaction Z-score [5, 10]: 0.384 ± 0.47 | promoter activity interaction Z-score [5, 11]: 1.12 ± 0.86 | promoter activity interaction Z-score [5, 12]: 0.762 ± 0.056 | promoter activity interaction Z-score [5, 13]: 1.14 ± 0.33 | promoter activity interaction Z-score [5, 14]: 0.129 ± 0.011 | promoter activity interaction Z-score [5, 15]: 0.395 ± 0.56 | promoter activity interaction Z-score [5, 16]: 0.33 ± 0.14 | promoter activity interaction Z-score [5, 17]: -0.159 ± 0.14 | promoter activity interaction Z-score [5, 18]: -0.0403 ± 0.17 | promoter activity interaction Z-score [5, 19]: 0.042 ± 0.74 | promoter activity interaction Z-score [5, 20]: 0.223 ± 0.48 | promoter activity interaction Z-score [5, 21]: -0.276 ± 0.24 | promoter activity interaction Z-score [5, 22]: -0.36 ± 0.58 | promoter activity interaction Z-score [5, 23]: -0.182 ± 0.36 | promoter activity interaction Z-score [6, 8]: -0.0849 ± 0.038 | promoter activity interaction Z-score [6, 9]: -0.0801 ± 0.073 | promoter activity interaction Z-score [6, 10]: -0.113 ± 0.058 | promoter activity interaction Z-score [6, 11]: 0.0191 ± 0.33 | promoter activity interaction Z-score [6, 12]: 0.0167 ± 0.12 | promoter activity interaction Z-score [6, 13]: -0.0796 ± 0.033 | promoter activity interaction Z-score [6, 14]: -0.0193 ± 0.2 | promoter activity interaction Z-score [6, 15]: 0.0258 ± 0.27 | promoter activity interaction Z-score [6, 16]: -0.0633 ± 0.035 | promoter activity interaction Z-score [6, 17]: -0.258 ± 0.028 | promoter activity interaction Z-score [6, 18]: -0.159 ± 0.19 | promoter activity interaction Z-score [6, 19]: -0.00763 ± 0.11 | promoter activity interaction Z-score [6, 20]: -0.154 ± 0.0074 | promoter activity interaction Z-score [6, 21]: -0.357 ± 0.097 | promoter activity interaction Z-score [6, 22]: -0.388 ± 0.16 | promoter activity interaction Z-score [6, 23]: -0.0342 ± 0.11 | promoter activity interaction Z-score [7, 8]: 0.0786 ± 0.23 | promoter activity interaction Z-score [7, 9]: 0.206 ± 1.2 | promoter activity interaction Z-score [7, 10]: -0.339 ± 0.25 | promoter activity interaction Z-score [7, 11]: -0.485 ± 0.31 | promoter activity interaction Z-score [7, 12]: -0.478 ± 0.28 | promoter activity interaction Z-score [7, 13]: 0.198 ± 0.13 | promoter activity interaction Z-score [7, 14]: -0.000984 ± 1.4 | promoter activity interaction Z-score [7, 15]: -0.431 ± 0.54 | promoter activity interaction Z-score [7, 16]: 0.0142 ± 0.56 | promoter activity interaction Z-score [7, 17]: -0.267 ± 0.49 | promoter activity interaction Z-score [7, 18]: 0.254 ± 0.35 | promoter activity interaction Z-score [7, 19]: -0.273 ± 0.31 | promoter activity interaction Z-score [7, 20]: -0.957 ± 1.4 | promoter activity interaction Z-score [7, 21]: -0.659 ± 0.07 | promoter activity interaction Z-score [7, 22]: -0.565 ± 0.4 | promoter activity interaction Z-score [7, 23]: -0.633 ± 0.011
